# Laboratory results from PubChem BioAssay (EPA / NIEHS).
# Records with an inconclusive call do not appear. Activity calls are given as the source filed them. Rule for the calls: active = hit-call score of the fitted dose curve at least 0.9, where 1 is the maximum; inconclusive = response in the unintended direction; inactive = score below 0.9.
# How the values were obtained:
# [1] = biological target: Collagenase 3 (Homo sapiens) (UniProt P45452); test: NVS_ENZ_hMMP13: NovaScreen (NVS) Enzymatic Assay for human Matrix Metalloproteinase-13 (MMP13) (AID 2283182)
# Summary of the method: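 Recombinant MMP13 cleaving fluorescent substrate, cell-free, measured 1 h after dosing. Primary duplicate screen at 25 uM; actives tested in concentration-response up to 50 uM; loss of signal relative to DMSO.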
# [2] = biological target: Mitogen-activated protein kinase 3 (Homo sapiens) (UniProt P27361); test: NVS_ENZ_hMAPK3: NovaScreen (NVS) Enzymatic Assay for human Mitogen-Activated Protein Kinase 3 (MAPK 3) (AID 2283177)
# Summary of the method: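 Cell-free enzymatic assay with recombinant protein and specific substrate; fluorescence and electrophoretic mobility shift read-out 1 h after dosing. Primary screen duplicate at 25 uM; actives then run in concentration-response up to 50 uM, loss of signal versus DMSO.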
# [3] = biological target: human Matrix Metalloproteinase-7 (MMP7), MMP7 (gene 4316) (UniProt P09237); test: NVS_ENZ_hMMP7: NovaScreen (NVS) Enzymatic Assay for human Matrix Metalloproteinase-7 (MMP7) (AID 2283183)
# Summary of the method: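 Cell-free fluorescence enzymatic assay read 1 h after compound addition, activity loss analyzed against DMSO. Primary duplicate testing at 25 uM; compounds meeting threshold rerun in singleton concentration-response up to 50 uM.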
# [4] = biological target: human Phosphodiesterase 4A1 (PDE4A1), PDE4A (gene 5141) (UniProt P27815); test: NVS_ENZ_hPDE4A1: NovaScreen (NVS) Enzymatic Assay for human Phosphodiesterase 4A1 (PDE4A1) (AID 2283191)
# Summary of the method: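 Cell-free recombinant human PDE4A1 with fluorescent substrate; product separated by electrophoretic mobility shift, 1 h. Screened at 25 uM, then up to 50 uM in concentration-response; loss of signal fitted against DMSO.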
# [5] = biological target: Serine/threonine-protein phosphatase PP1-alpha catalytic subunit (Homo sapiens) (UniProt P62136); test: NVS_ENZ_hPPP1CA: NovaScreen (NVS) Enzymatic Assay for human Protein Phosphatase 1 Aatalytic subunit Alpha (PPP1CA) (AID 2283200)
# Summary of the method: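 Recombinant enzyme activity read by fluorescence with electrophoretic mobility shift separating substrate from product, 1.33 h after dosing; loss of signal vs DMSO baseline. Primary screen in duplicate at 25 uM; actives retested in concentration-response up to 50 uM.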
# [6] = biological target: human Protein Phosphatase, Mg2+/Mn2+ Dependent 1A (PPM1A), PPM1A (gene 5494) (UniProt P35813); test: NVS_ENZ_hPPM1A: NovaScreen (NVS) Enzymatic Assay for human Protein Phosphatase, Mg2+/Mn2+ Dependent 1A (PPM1A) (AID 2283198)
# Summary of the method: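 Cell-free recombinant PPM1A phosphatase assay with fluorescent substrate, read 1 h after dosing by electrophoretic mobility shift. Chemicals screened in duplicate at 25 uM, then in concentration-response up to 50 uM; loss of activity versus DMSO.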
# [7] = biological target: human Matrix Metalloproteinase-9 (MMP9), MMP9 (gene 4318) (UniProt P14780); test: NVS_ENZ_hMMP9: NovaScreen (NVS) Enzymatic Assay for human Matrix Metalloproteinase-9 (MMP9) (AID 2283190);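 note: cell-free recombinant MMP9 protease activity read by fluorescent substrate signal; active means inhibition seen as loss of fluorescence signal versus DMSO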
# Summary of the method: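 Screening concentration 25 uM, duplicate wells, then dose series for confirmation. Cell-free enzymatic reaction measured by fluorescence intensity 1 h post-dosing; decreased signal versus DMSO taken as activity.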
# [8] = biological target: human Phosphodiesterase 10 (PDE10), PDE10A (gene 10846) (UniProt Q9Y233); test: NVS_ENZ_hPDE10: NovaScreen (NVS) Enzymatic Assay for human Phosphodiesterase 10 (PDE10) (AID 2283195)
# Summary of the method: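 PDE10A, cell-free; 1 h incubation; fluorescence intensity + electrophoretic mobility shift separating substrate/product; DMSO = baseline; 25 uM duplicate primary, CRC up to 50 uM.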
# [9] = biological target: human Matrix Metalloproteinase-3 (MMP3), MMP3 (gene 4314) (UniProt P08254); test: NVS_ENZ_hMMP3: NovaScreen (NVS) Enzymatic Assay for human Matrix Metalloproteinase-3 (MMP3) (AID 2283185)
# Summary of the method: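 Cell-free recombinant human MMP3 activity, fluorescence intensity read 1 h after dosing. Primary screen duplicate at 25 uM, actives retested in concentration series; loss of signal vs DMSO baseline.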
# [10] = biological target: Tyrosine-protein phosphatase non-receptor type 12 (Homo sapiens) (UniProt Q05209); test: NVS_ENZ_hPTPN12: NovaScreen (NVS) Enzymatic Assay for human Protein Tyrosine Phosphatase Non-receptor Type 12 (PTPN12) (AID 2283204)
# Summary of the method: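 Single-concentration duplicates (25 uM) preceded singleton concentration-response up to 50 uM for chemicals passing threshold. Cell-free recombinant PTPN12 activity was read 1.33 h after dosing via fluorescence after mobility-shift separation; loss of signal versus DMSO.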
# [11] = biological target: cAMP-dependent protein kinase catalytic subunit alpha (Homo sapiens) (UniProt P17612); test: NVS_ENZ_hPKA: NovaScreen (NVS) Enzymatic Assay for human Protein Kinase A (PKA) (AID 2283192)
# Summary of the method: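 Recombinant human PKA with specific fluorescent substrate, product separated by electrophoretic mobility shift, read 1 h after dosing. Primary screen at 25 uM in duplicate; actives then run in concentration-response up to 50 uM, activity relative to DMSO.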
# [12] = biological target: human Phosphoinositide 3-kinase alpha (PI3Ka), PIK3CA (gene 5290) (UniProt P42336); test: NVS_ENZ_hPI3Ka: NovaScreen (NVS) Enzymatic Assay for human Phosphoinositide 3-kinase alpha (PI3Ka) (AID 2283196)
# Summary of the method: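 Duplicate single-point screen (25 uM), then singleton dose-response (max 50 uM) for compounds meeting the threshold. Cell-free kinase reaction, 1 h; fluorescent mobility-shift readout.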
# [13] = biological target: human Matrix Metalloproteinase-2 (MMP2), MMP2 (gene 4313) (UniProt P08253); test: NVS_ENZ_hMMP2: NovaScreen (NVS) Enzymatic Assay for human Matrix Metalloproteinase-2 (MMP2) (AID 2283184)
# Summary of the method: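 Cell-free recombinant MMP2 activity with a fluorescent substrate, read 1 h after dosing. Primary screen in duplicate at 25 uM; actives then run in concentration series; loss of signal fitted versus DMSO.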
# [14] = biological target: human Protein Tyrosine Phosphatase Non-receptor Type 1 (PTPN1), PTPN1 (gene 5770) (UniProt P18031); test: NVS_ENZ_hPTPN1: NovaScreen (NVS) Enzymatic Assay for human Protein Tyrosine Phosphatase Non-receptor Type 1 (PTPN1) (AID 2283201)
# Summary of the method: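 Cell-free fluorogenic-substrate activity assay on recombinant enzyme, read 1.33 h after dosing by fluorescence and electrophoretic mobility shift; loss of signal vs DMSO baseline. Primary screen in duplicate at 25 uM, hits then run in concentration-response up to 50 uM.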
# [15] = biological target: Tyrosine-protein phosphatase non-receptor type 13 (Homo sapiens) (UniProt Q12923); test: NVS_ENZ_hPTPN13: NovaScreen (NVS) Enzymatic Assay for human Protein Tyrosine Phosphatase Non-receptor Type 13 (PTPN13) (AID 2283205)
# Summary of the method: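 Cell-free assay of recombinant human PTPN13 with a fluorescent substrate, product separated by electrophoretic mobility shift and read 0.5 h after dosing. Primary screen at 25 uM in duplicate, then concentration-response up to 50 uM. Loss of signal fitted against DMSO.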
# [16] = biological target: human Mitogen- and Stress-activated Protein Kinase-1 (Msk1), RPS6KA5 (gene 9252) (UniProt O75582); test: NVS_ENZ_hMsk1: NovaScreen (NVS) Enzymatic Assay for human Mitogen- and Stress-activated Protein Kinase-1 (Msk1) (AID 2283187)
# Summary of the method: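 Recombinant kinase with fluorescent substrate; product separated by electrophoretic mobility shift, read 1 h after dosing. Screened in duplicate at 25 uM; hits (e.g. ≥30% inhibition) tested in concentration–response up to 50 uM. DMSO baseline.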
# [17] = biological target: human Protein Tyrosine Phosphatase Non-receptor Type 4 (PTPN4), PTPN4 (gene 5775) (UniProt P29074); test: NVS_ENZ_hPTPN4: NovaScreen (NVS) Enzymatic Assay for human Protein Tyrosine Phosphatase Non-receptor Type 4 (PTPN4) (AID 2283208)
# Summary of the method: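 Cell-free assay of PTPN4 expressed in Sf9 cells, using a fluorescent substrate with product separated by mobility shift; read 1.33 h after dosing. Single-point screen at 25 uM, then concentration-response up to 50 uM. Loss of signal relative to DMSO.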
# [18] = biological target: Tyrosine-protein phosphatase non-receptor type 11 (Homo sapiens) (UniProt Q06124); test: NVS_ENZ_hPTPN11: NovaScreen (NVS) Enzymatic Assay for human Protein Tyrosine Phosphatase Non-receptor Type 11 (PTPN11) (AID 2283202)
# Summary of the method: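 Recombinant human PTPN11 activity on a fluorescent substrate, with substrate/product separated by electrophoretic mobility shift; read 0.5 h after dosing, loss of signal vs DMSO. Duplicate 25 uM screen, then concentration-response up to 50 uM.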
# human Phosphodiesterase 10 (PDE10), PDE10A (gene 10846), sequence (Q9Y233 whole entry, looked up): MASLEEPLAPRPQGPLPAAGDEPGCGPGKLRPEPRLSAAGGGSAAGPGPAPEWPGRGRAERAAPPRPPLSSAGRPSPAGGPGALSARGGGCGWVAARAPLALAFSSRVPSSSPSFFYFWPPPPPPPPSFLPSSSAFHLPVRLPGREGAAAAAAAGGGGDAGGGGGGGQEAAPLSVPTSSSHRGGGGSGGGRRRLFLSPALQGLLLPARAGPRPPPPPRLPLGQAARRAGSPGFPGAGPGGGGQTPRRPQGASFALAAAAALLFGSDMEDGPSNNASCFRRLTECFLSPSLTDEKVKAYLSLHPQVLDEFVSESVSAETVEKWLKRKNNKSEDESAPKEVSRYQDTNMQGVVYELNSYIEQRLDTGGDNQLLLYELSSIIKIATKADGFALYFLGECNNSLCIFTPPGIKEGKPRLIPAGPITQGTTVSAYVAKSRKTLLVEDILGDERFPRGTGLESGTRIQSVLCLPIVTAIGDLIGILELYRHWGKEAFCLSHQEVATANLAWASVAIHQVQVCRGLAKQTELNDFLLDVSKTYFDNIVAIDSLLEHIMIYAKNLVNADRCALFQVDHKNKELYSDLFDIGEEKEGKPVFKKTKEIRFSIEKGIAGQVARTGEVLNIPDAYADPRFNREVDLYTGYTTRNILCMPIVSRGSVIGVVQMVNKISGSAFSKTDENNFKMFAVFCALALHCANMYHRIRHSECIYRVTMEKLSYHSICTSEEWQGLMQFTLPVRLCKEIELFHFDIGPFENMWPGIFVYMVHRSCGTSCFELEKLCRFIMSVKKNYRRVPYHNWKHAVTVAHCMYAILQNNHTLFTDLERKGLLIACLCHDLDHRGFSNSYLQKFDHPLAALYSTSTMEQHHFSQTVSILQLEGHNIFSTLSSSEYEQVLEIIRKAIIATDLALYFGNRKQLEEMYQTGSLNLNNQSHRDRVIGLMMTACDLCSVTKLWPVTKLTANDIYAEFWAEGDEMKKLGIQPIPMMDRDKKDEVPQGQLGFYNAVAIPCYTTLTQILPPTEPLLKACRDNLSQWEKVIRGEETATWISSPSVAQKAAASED
# Serine/threonine-protein phosphatase PP1-alpha catalytic subunit (Homo sapiens), sequence (P62136 whole entry, looked up): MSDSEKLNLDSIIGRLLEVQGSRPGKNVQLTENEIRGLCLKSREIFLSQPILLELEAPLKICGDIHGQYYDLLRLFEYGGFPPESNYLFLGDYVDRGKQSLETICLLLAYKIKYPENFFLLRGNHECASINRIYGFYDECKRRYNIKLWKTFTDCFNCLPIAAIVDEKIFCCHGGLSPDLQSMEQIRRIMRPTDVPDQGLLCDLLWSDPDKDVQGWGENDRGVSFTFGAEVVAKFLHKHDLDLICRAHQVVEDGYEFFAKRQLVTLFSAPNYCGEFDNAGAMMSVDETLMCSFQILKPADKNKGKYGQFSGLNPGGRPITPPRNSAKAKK
# human Phosphodiesterase 4A1 (PDE4A1), PDE4A (gene 5141), sequence (P27815 whole entry, looked up): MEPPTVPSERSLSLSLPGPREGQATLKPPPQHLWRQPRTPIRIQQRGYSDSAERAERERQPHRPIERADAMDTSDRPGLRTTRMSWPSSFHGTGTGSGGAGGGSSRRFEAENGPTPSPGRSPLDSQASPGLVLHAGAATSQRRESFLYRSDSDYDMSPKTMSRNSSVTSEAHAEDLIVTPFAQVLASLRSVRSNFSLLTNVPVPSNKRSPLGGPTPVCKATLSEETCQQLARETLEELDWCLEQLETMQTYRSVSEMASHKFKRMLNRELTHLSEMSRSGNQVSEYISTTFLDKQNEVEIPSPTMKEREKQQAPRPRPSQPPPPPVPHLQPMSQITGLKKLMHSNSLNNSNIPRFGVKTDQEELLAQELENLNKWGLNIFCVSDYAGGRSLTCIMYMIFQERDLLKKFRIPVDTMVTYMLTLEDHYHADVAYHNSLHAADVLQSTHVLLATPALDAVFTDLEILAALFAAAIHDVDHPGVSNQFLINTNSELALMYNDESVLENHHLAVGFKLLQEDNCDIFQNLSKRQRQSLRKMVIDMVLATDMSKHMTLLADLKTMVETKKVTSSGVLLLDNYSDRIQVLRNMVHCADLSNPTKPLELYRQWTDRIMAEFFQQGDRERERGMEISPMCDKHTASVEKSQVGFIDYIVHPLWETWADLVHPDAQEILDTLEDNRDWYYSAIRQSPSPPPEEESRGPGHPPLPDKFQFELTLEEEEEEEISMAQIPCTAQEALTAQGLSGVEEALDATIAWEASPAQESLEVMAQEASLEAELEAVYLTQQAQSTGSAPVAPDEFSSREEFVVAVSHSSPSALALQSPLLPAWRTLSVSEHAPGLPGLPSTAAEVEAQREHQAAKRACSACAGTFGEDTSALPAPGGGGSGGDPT
# human Matrix Metalloproteinase-9 (MMP9), MMP9 (gene 4318), sequence (P14780 whole entry, looked up): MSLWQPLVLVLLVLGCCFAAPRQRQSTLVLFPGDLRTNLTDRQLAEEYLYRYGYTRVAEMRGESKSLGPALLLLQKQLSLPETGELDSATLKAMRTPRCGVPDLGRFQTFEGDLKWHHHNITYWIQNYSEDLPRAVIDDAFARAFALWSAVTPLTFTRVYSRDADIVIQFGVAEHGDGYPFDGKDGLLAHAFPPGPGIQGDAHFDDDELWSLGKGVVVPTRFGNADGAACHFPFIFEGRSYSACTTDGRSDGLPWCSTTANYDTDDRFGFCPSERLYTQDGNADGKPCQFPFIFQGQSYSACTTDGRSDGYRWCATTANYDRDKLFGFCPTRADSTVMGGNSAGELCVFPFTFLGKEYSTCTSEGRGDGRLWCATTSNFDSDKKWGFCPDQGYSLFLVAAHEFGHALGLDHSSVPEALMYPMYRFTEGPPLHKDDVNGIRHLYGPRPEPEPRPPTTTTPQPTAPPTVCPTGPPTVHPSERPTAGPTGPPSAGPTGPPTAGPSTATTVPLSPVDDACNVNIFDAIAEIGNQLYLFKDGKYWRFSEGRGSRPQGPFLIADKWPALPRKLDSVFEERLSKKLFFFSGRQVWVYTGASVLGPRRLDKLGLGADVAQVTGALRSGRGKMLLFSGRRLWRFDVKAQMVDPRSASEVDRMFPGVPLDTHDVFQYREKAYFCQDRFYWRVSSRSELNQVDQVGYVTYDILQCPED
# Tyrosine-protein phosphatase non-receptor type 12 (Homo sapiens), sequence (Q05209 whole entry, looked up): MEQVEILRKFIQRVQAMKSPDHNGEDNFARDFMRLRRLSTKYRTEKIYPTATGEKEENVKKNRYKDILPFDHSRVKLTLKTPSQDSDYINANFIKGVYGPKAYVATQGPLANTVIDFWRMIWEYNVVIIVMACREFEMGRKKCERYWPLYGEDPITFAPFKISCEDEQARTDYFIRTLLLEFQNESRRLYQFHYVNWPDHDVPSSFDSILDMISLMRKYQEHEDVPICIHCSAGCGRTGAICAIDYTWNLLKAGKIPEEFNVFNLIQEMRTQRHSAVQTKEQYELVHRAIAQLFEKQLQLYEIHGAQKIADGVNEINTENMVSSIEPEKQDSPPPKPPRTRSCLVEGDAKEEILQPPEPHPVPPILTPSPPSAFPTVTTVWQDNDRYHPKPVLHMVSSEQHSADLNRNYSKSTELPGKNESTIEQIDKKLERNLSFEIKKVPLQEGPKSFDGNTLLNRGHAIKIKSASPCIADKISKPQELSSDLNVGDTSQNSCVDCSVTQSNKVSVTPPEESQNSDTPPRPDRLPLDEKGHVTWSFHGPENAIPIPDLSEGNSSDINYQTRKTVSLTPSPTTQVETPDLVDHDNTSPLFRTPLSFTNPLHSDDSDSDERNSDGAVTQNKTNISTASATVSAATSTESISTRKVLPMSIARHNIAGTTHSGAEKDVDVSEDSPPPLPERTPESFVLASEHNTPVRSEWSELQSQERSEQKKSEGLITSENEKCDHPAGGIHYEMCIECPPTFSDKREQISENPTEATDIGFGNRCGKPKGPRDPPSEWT
# human Matrix Metalloproteinase-3 (MMP3), MMP3 (gene 4314), sequence (P08254 whole entry, looked up): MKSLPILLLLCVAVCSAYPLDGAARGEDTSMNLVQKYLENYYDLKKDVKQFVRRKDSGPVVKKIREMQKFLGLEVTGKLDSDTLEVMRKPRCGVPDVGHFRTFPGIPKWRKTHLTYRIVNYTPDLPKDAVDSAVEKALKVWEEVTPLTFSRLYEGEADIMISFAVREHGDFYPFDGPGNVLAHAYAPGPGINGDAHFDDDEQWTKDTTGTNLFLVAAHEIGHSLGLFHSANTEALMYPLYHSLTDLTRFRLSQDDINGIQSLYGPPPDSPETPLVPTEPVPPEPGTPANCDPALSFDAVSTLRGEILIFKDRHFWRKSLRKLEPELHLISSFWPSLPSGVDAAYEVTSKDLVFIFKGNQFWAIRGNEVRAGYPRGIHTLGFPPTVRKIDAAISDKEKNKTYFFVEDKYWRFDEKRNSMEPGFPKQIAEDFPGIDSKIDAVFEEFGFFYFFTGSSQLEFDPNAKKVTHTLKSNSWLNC
# human Protein Phosphatase, Mg2+/Mn2+ Dependent 1A (PPM1A), PPM1A (gene 5494), sequence (P35813 whole entry, looked up): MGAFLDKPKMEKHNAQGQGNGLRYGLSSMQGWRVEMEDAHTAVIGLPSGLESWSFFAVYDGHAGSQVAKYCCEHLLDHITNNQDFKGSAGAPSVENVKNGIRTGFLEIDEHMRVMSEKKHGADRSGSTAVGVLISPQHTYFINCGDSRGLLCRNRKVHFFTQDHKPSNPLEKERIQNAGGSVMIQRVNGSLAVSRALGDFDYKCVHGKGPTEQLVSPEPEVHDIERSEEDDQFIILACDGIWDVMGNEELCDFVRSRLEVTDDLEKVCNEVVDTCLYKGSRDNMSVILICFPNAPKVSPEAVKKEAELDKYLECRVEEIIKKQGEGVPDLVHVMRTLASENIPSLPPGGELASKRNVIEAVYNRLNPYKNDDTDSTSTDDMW
# human Protein Tyrosine Phosphatase Non-receptor Type 1 (PTPN1), PTPN1 (gene 5770), sequence (P18031 whole entry, looked up): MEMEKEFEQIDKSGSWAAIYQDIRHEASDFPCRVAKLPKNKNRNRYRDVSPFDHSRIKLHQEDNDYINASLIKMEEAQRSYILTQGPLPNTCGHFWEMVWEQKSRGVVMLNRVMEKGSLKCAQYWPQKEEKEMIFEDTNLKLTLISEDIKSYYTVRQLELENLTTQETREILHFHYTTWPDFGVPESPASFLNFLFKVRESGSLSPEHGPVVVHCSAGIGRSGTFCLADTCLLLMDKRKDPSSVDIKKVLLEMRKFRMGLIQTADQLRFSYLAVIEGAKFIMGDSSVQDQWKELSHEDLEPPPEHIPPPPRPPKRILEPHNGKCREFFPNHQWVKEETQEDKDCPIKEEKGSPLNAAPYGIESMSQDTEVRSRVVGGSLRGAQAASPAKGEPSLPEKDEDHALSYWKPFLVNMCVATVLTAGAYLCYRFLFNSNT
compound,measurement,setting,value
CCCCCCCCCCCCCCCO,outcome,[1],inactive
CCCCC(CC)COC(=O)CCCCCCCCC(=O)OCC(CC)CCCC (stereo not given),outcome,[2],inactive
CCCCCCc1ccc(O)cc1O,outcome,[3],inactive
same,AC50,[4],39.2 µM (active)
same,outcome,[5],inactive
CCN(C(=O)c1cc(C)cc(OC[C@H](C)Nc2ccncc2)c1)C(C)C,outcome,[6],inactive
CCOC(=O)c1ccc(C2CCC(NC[C@H](O)COc3ccc(O)c(NS(C)(=O)=O)c3)CC2)cc1 (stereo not given in full),AC50,[7],12.7 µM (active)
COc1ccc(-n2nc(C(F)F)cc2-c2ccc(S(C)=O)cc2)cc1 (stereo not given),AC50,[4],0.00229 µM (active)
Cn1c(=O)c2c(ncn2C)n(C)c1=O,AC50,[4],25 µM (active)
same,AC50,[8],25 µM (active)
Cc1[nH]cnc1C[C@H]1CCc2c(C)c3ccccc3n2C1=O,AC50,[9],29.9 µM (active)
same,outcome,[10],inactive
NC(=O)NO,outcome,[7],inactive
CC1(C)C(=O)N(Br)C(=O)N1Br,outcome,[4],inactive
Cc1ccc(C)c(O)c1,outcome,[6],inactive
COc1ccc2sc(C(=O)Nc3nnn[nH]3)c(OC(C)C)c2c1,AC50,[9],46.7 µM (active)
same,AC50,[11],13.2 µM (active)
same,AC50,[12],0.192 µM (active)
O=c1n(CC2CO2)c(=O)n(CC2CO2)c(=O)n1CC1CO1 (stereo not given),outcome,[5],inactive
CC(=O)c1ccc2c(c1)[C@H](NC(=O)c1ccc(F)cc1)[C@@H](O)C(C)(C)O2,outcome,[11],inactive
COC(=O)CC(=O)OC,AC50,[13],7.18 µM (active)
same,outcome,[7],inactive
same,outcome,[4],inactive
COCCOCCOCCOC,outcome,[7],inactive
same,outcome,[5],inactive
CN(C)c1ccc(N=NS(=O)(=O)O)cc1,outcome,[11],inactive
same,outcome,[14],inactive
same,AC50,[10],12.5 µM (active)
same,AC50,[15],16.4 µM (active)
CCCCCCCCCCCCc1ccccc1,outcome,[14],inactive
CC[C@H]1CC[C@H](NCc2cc3c(cc2OC)[C@H]2C[C@H]2C(=O)N3C)[C@H](c2ccccc2)N1,outcome,[4],inactive
same,outcome,[8],inactive
O=c1[nH]c2ccc(S(=O)CCN3CCC(Cc4ccc(F)cc4)CC3)cc2o1 (stereo not given),outcome,[6],inactive
O=C(O)CC(O)C(=O)O (stereo not given),outcome,[16],inactive
same,outcome,[4],inactive
same,outcome,[8],inactive
same,AC50,[17],39.2 µM (active)
O=C(OC[C@H]1O[C@@H](OC(=O)c2cc(O)c(O)c(OC(=O)c3cc(O)c(O)c(O)c3)c2)[C@H](OC(=O)c2cc(O)c(O)c(OC(=O)c3cc(O)c(O)c(O)c3)c2)[C@@H](OC(=O)c2cc(O)c(O)c(OC(=O)c3cc(O)c(O)c(O)c3)c2)[C@@H]1OC(=O)c1cc(O)c(O)c(OC(=O)c2cc(O)c(O)c(O)c2)c1)c1cc(O)c(O)c(OC(=O)c2cc(O)c(O)c(O)c2)c1,AC50,[9],0.437 µM (active)
CN(C)c1ccc(Cc2ccc(N(C)C)cc2)cc1,outcome,[11],inactive
C=CCCCCCCCCC(=O)O,outcome,[13],inactive
same,outcome,[4],inactive
COc1cccc(-c2ccc(/C=C\CN3CCCCCC3)cc2Cl)c1,outcome,[4],inactive
same,AC50,[8],22.6 µM (active)
O=C(CCCCCCCCc1cccnc1)N1CCC(C=C(c2ccccc2)c2ccccc2)CC1,outcome,[18],inactive
CCC(C)(C)C(=O)O[C@H]1C[C@@H](C)C=C2C=C[C@H](C)[C@H](CC[C@@H]3C[C@@H](O)CC(=O)O3)[C@H]21,AC50,[10],33.5 µM (active)
